Here are results for 32 compounds from PubChem BioAssay (NCATS).

The source made the active and inactive calls. The call rests on the fitted dose curve; in most records, active means well fitted curve in the direction sought with a large enough effect; inconclusive means small, poorly fitted or top-dose-only effect, or another doubt; inactive means no such curve, though single readings can be large or run the other way.

Alpha-galactosidase (Coffea arabica), sequence (Q42656 whole entry, looked up): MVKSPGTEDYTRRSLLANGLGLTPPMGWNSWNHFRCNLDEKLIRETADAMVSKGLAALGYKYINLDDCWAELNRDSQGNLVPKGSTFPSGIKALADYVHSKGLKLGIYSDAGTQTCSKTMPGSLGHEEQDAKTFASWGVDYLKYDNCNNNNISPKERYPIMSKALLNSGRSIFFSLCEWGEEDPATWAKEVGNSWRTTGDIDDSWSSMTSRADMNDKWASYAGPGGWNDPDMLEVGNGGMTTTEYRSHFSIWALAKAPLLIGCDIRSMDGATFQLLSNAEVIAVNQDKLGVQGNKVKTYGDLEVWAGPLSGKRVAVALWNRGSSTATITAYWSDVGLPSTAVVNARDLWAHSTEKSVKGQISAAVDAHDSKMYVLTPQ

This assay addresses Alpha-galactosidase (Coffea arabica) (UniProt Q42656). The experiment in a line: Counterscreen for Glucocerebrosidase Inhibitors: qHTS Assay for Coffee Bean alpha-Galactosidase at pH 4.5 (AID 957). As to conditions: purified coffee bean alpha-galactosidase, fluorogenic substrate; series mostly up to 76.9 µM. A digest of the protocol: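 Quantitative HTS of compounds (0.7 nM to 77 uM) against coffee bean alpha-galactosidase at pH 4.5, measuring 4-methylumbelliferone fluorescence released from 80 uM substrate.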
On to `CN(C)CCCN1c2ccccc2Sc2ccc(C(F)(F)F)cc21`, for which the result was inactive. The entry for `CNC[C@H](O)c1ccc(O)c(O)c1` is “inactive”; for `COc1cc(C(=O)OCCCN2CCCN(CCCOC(=O)c3cc(OC)c(OC)c(OC)c3)CC2)cc(OC)c1OC` it is “inactive”; for `CC1=C(C)C(=O)C(CCCCC#CCCCC#CCO)=C(C)C1=O` it is “inactive”. With `O=C1CC2(CCCC2)CC(=O)N1CCCCN1CCN(c2ncccn2)CC1`, the outcome was inactive.

With `COc1cc2c(cc1OC)-c1cc(=Nc3c(C)cc(C)cc3C)n(C)c(=O)n1CC2`, the result was inactive.

Consider `CCc1cccc2c3c([nH]c12)C(CC)(CC(=O)O)OCC3` (configuration not stated), for which the compound was called inactive. Take `NS(=O)(=O)c1cc2c(cc1Cl)NCNS2(=O)=O`: the result was inactive.

As to `CCOC(=O)Nc1ccc(NCc2ccc(F)cc2)nc1N`, the compound was called inactive. Under `C#CCN(C)Cc1ccccc1` stands “inactive”; under `CCNC(=O)N1CCN(CCCC(c2ccc(F)cc2)c2ccc(F)cc2)CC1`, “inactive”. In the case of `NC(=O)CC[C@@H](N)C(=O)O`, the outcome was inactive. The entry for `CN(C)CCN(Cc1cccs1)c1ccccn1` is “inactive”. As to `CCCCNc1c(C(=O)OCC)c(C)nc2c1cnn2CC`, the compound was called inactive. For `Nc1ccn([C@H]2CC[C@@H](CO)O2)c(=O)n1`, the outcome was inactive. In the case of `OC(CN1CCC(Cc2ccc(F)cc2)CC1)c1ccc(Cl)cc1` (configuration not stated), the compound was classed as inactive. For the compound `CCc1cccc(N(C)C(N)=Nc2cccc3ccccc23)c1`, the result was inactive. Under `O=C(Nc1ccc([N+](=O)[O-])cc1Cl)c1cc(Cl)ccc1O` stands “inactive”; under `C[N+](C)(C)CCOC(=O)CCC(=O)OCC[N+](C)(C)C`, “inactive”.

With `CCCCC1C(=O)N(c2ccccc2)N(c2ccccc2)C1=O`, the compound was called inactive. Under `CN(C(=O)CCCOc1ccc2[nH]c(=O)ccc2c1)C1CCCCC1` stands “inactive”. For the compound `CN1CCC(=C2c3ccccc3CC(=O)c3sccc32)CC1`, the outcome was inactive. In the case of `Cc1ccc(N(CC2=NCCN2)c2cccc(O)c2)cc1`, the compound was called inactive. Under `c1cc(CN2CCCCC2)cc(OCCCNc2nc3ccccc3s2)c1` stands “inactive”; under `Brc1c(NC2=NCCN2)ccc2nccnc12`, “inactive”; under `CN(C)CCOC(c1ccccc1)c1ccccc1`, “inactive”. The entry for `NCCc1cnc[nH]1` is “inactive”. In the case of `O=C(O)CP(=O)(O)O`, the result was inactive. As to `Clc1ccc(Cn2c(CN3CCCC3)nc3ccccc32)cc1`, the compound was classed as inactive. Under `OCc1cc(C(O)CNCCCCCCOCCCCc2ccccc2)ccc1O` (configuration not stated) stands “inactive”. The entry for `Cn1cnc2c1c(=O)[nH]c(=O)n2C` is “inactive”; for `CCCCNc1ccc(C(=O)OCCN(C)C)cc1` it is “inactive”.
